Results taken from PubChem BioAssay AID1159580 (chemical genetic matrix, 2015).
Hit rate of the full screen: of about 5,500 compounds, about 2,000 (36%) were called active. Another 18% or so got no clear call; they are omitted. Rule as the data show it: active = normalized growth mostly below about 0.91 (no sharp cut-off); inconclusive = no clear call, values can overlap the other calls; inactive = mostly above about 0.92. This is one part of the list.

Experiment: chemical genetic growth profiling, strain panel (AID 1159580);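 also: tested at 20 µM; growth read once vehicle control cultures reached saturation at 30 °C; 1 = growth at the plate median or of vehicle wells; lower values mean less growth of the strain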
Conditions: growth OD

Measured: normalized growth

CCCCCCc1ccc(O)cc1O
active: S. cerevisiae deletion strains, locus YJR066W, strain TOR1, active compounds read low 0.813 | S. cerevisiae deletion strains, locus YKL009W, strain mrt4, active compounds read low 0.868 | S. cerevisiae deletion strains, locus YKL160W, strain elf1, active compounds read low 0.901 | S. cerevisiae deletion strains, locus YKR001C, strain vps1, active compounds read low 0.325 | S. cerevisiae deletion strains, locus YLL026W, active compounds read low 0.915 | S. cerevisiae deletion strains, locus YLR027C, strain aat2, active compounds read low 0.855 | S. cerevisiae deletion strains, locus YLR039C, strain RIC1, active compounds read low 0.291 | S. cerevisiae deletion strains, locus YLR113W, strain HOG1, active compounds read low 0.744 | S. cerevisiae deletion strains, locus YLR221C, strain rsa3, active compounds read low 0.824 | S. cerevisiae deletion strains, locus YLR258W, strain gsy2, active compounds read low 0.891 | S. cerevisiae deletion strains, locus YLR262C, strain YPT6 (second series), active compounds read low 0.582 | S. cerevisiae deletion strains, locus YLR262C, strain YPT6, active compounds read low 0.449 | S. cerevisiae deletion strains, locus YLR320W, strain mms22, active compounds read low 0.74 | S. cerevisiae deletion strains, locus YLR330W, strain CHS5, active compounds read low 0.872 | S. cerevisiae deletion strains, locus YLR371W, strain rom2, active compounds read low 0.622 | S. cerevisiae deletion strains, locus YLR418C, strain cdc73, active compounds read low 0.767 | S. cerevisiae deletion strains, locus YML032C, strain rad52, active compounds read low 0.784 | S. cerevisiae deletion strains, locus YML120C, strain ndi1, active compounds read low 0.836 | S. cerevisiae deletion strains, locus YMR058W, strain fet3, active compounds read low 0.881 | S. cerevisiae deletion strains, locus YMR078C, strain ctf18, active compounds read low 0.912 | S. cerevisiae deletion strains, locus YMR205C, strain PFK2, active compounds read low 0.749 | S. cerevisiae deletion strains, locus YMR223W, strain ubp8, active compounds read low 0.801 | S. cerevisiae deletion strains, locus YMR307W, strain GAS1, active compounds read low 0.563 | S. cerevisiae deletion strains, locus YNL067W, strain RPL9B, active compounds read low 0.779 | S. cerevisiae deletion strains, locus YNL071W, strain lat1, active compounds read low 0.64 | S. cerevisiae deletion strains, locus YNL183C, strain NPR1, active compounds read low 0.813 | S. cerevisiae deletion strains, locus YNL233W, strain BNI4, active compounds read low 0.858 | S. cerevisiae deletion strains, locus YNL248C, strain rpa49, active compounds read low 0.84 | S. cerevisiae deletion strains, locus YNL298W, strain CLA4, active compounds read low 0.831 | S. cerevisiae deletion strains, locus YNL307C, strain MCK1, active compounds read low 0.322 | S. cerevisiae deletion strains, locus YNR052C, strain pop2, active compounds read low 0.77 | S. cerevisiae deletion strains, locus YOL147C, strain pex11, active compounds read low 0.803 | S. cerevisiae deletion strains, locus YOR001W, strain rrp6, active compounds read low 0.876 | S. cerevisiae deletion strains, locus YOR106W, strain vam3, active compounds read low 0.837 | S. cerevisiae deletion strains, locus YOR144C, strain elg1, active compounds read low 0.861 | S. cerevisiae deletion strains, locus YOR184W, strain ser1, active compounds read low 0.685 | S. cerevisiae deletion strains, locus YOR231W, strain MKK1, active compounds read low 0.801 | S. cerevisiae deletion strains, locus YOR270C, strain vph1, active compounds read low 0.73 | S. cerevisiae deletion strains, locus YOR290C, strain snf2, active compounds read low 0.819 | S. cerevisiae deletion strains, locus YPL051W, strain arl3, active compounds read low 0.705 | S. cerevisiae deletion strains, locus YPL078C, strain atp4, active compounds read low 0.891 | S. cerevisiae deletion strains, locus YPL240C, strain hsp82, active compounds read low 0.924 | S. cerevisiae deletion strains, locus YPL256C, strain CLN2, active compounds read low 0.782 | S. cerevisiae deletion strains, locus YPR163C, strain tif3, active compounds read low 0.906 | S. cerevisiae deletion strains, locus YPR167C, strain met16, active compounds read low 0.868 | S. cerevisiae deletion strains, strain wtn01, active compounds read low 0.768
inactive: S. cerevisiae deletion strains, locus YJL187C, strain SWE1, active compounds read low 0.952 | S. cerevisiae deletion strains, locus YJR043C, strain POL32, active compounds read low 0.876 | S. cerevisiae deletion strains, locus YKL068W, active compounds read low 0.967 | S. cerevisiae deletion strains, locus YKL085W, strain MDH1 (second series), active compounds read low 0.954 | S. cerevisiae deletion strains, locus YKL085W, strain MDH1, active compounds read low 0.954 | S. cerevisiae deletion strains, locus YKL190W, strain CNB1, active compounds read low 0.944 | S. cerevisiae deletion strains, locus YKR026C, strain gcn3, active compounds read low 0.972 | S. cerevisiae deletion strains, locus YKR091W, strain srl3, active compounds read low 0.973 | S. cerevisiae deletion strains, locus YLL001W, strain dnm1, active compounds read low 0.935 | S. cerevisiae deletion strains, locus YLL041C, strain sdh2, active compounds read low 0.973 | S. cerevisiae deletion strains, locus YLR058C, strain SHM2, active compounds read low 0.915 | S. cerevisiae deletion strains, locus YLR102C, strain apc9, active compounds read low 0.955 | S. cerevisiae deletion strains, locus YLR268W, strain sec22, active compounds read low 0.913 | S. cerevisiae deletion strains, locus YLR342W, strain FKS1 (second series), active compounds read low 0.87 | S. cerevisiae deletion strains, locus YLR342W, strain FKS1, active compounds read low 0.973 | S. cerevisiae deletion strains, locus YLR357W, strain rsc2, active compounds read low 1.07 | S. cerevisiae deletion strains, locus YLR370C, strain arc18, active compounds read low 0.925 | S. cerevisiae deletion strains, locus YLR384C, strain iki3, active compounds read low 0.997 | S. cerevisiae deletion strains, locus YML016C, strain PPZ1, active compounds read low 0.947 | S. cerevisiae deletion strains, locus YML124C, strain tub3, active compounds read low 0.934 | S. cerevisiae deletion strains, locus YMR125W, strain sto1, active compounds read low 1.04 | S. cerevisiae deletion strains, locus YMR129W, active compounds read low 0.976 | S. cerevisiae deletion strains, locus YMR231W, strain pep5, active compounds read low 0.999 | S. cerevisiae deletion strains, locus YNL209W, strain ssb2, active compounds read low 0.972 | S. cerevisiae deletion strains, locus YNL250W, strain rad50, active compounds read low 0.986 | S. cerevisiae deletion strains, locus YNL271C, strain bni1, active compounds read low 0.952 | S. cerevisiae deletion strains, locus YNL322C, strain KRE1 (second series), active compounds read low 0.927 | S. cerevisiae deletion strains, locus YNR049C, strain mso1, active compounds read low 0.978 | S. cerevisiae deletion strains, locus YOL012C, strain htz1 1.21 | S. cerevisiae deletion strains, locus YOR061W, strain CKA2, active compounds read low 0.962 | S. cerevisiae deletion strains, locus YOR069W, strain VPS5, active compounds read low 0.97 | S. cerevisiae deletion strains, locus YOR070C, strain gyp1, active compounds read low 0.95 | S. cerevisiae deletion strains, locus YOR080W, strain dia2, active compounds read low 0.969 | S. cerevisiae deletion strains, locus YOR083W, strain WHI5, active compounds read low 0.908 | S. cerevisiae deletion strains, locus YOR136W, strain idh2, active compounds read low 0.928 | S. cerevisiae deletion strains, locus YOR265W, strain rbl2, active compounds read low 0.957 | S. cerevisiae deletion strains, locus YOR316C, strain cot1, active compounds read low 0.956 | S. cerevisiae deletion strains, locus YPL106C, strain sse1, active compounds read low 1.05 | S. cerevisiae deletion strains, locus YPL241C, strain CIN2, active compounds read low 0.953 | S. cerevisiae deletion strains, locus YPR119W, strain clb2, active compounds read low 0.956 | S. cerevisiae deletion strains, locus YPR141C, strain kar3, active compounds read low 0.963 | S. cerevisiae strains, strain wild type, active compounds read low 0.926
